PubChem BioAssay AID1259343 (VanderVen Lab, College of Veterinary Medicine, Cornell …, 2017)
About 2,900 (47%) of roughly 6,200 compounds were called active. Rule as the data show it: active = inhibition above about 50%; inactive = the rest. The set was probably picked from earlier hits. This is one part of the list.

experiment: Mycobacterium tuberculosis growth inhibition, primary screen (AID 1259343); conditions: inhibition: at 10 µM, active compounds read high; outcome: 10 uM

Row | SMILES | inhibition
1 | O=S(=O)(CCCOc1ccc2c(c1)OCO2)N1CCCCC1 | 88.8% (active)
2 | COc1cc(OC)c2c(OC)c(-c3ccc4c(c3)OCO4)c(=O)oc2c1 | 70.6% (active)
3 | CCOc1cccc(OCCOc2cccc(Br)c2)c1 | 36.5% (inactive)
4 | Cc1cc(C)cc(NC(=O)CSc2nc(=O)n3ccc(C)cc3n2)c1 | -10.5% (inactive)
5 | O=C(O)C1Nc2c(Cl)cc(Cl)cc2C2C=CCC12 (stereo not drawn) | 101% (active)
6 | CN(Cc1nnc(-c2ccc(F)cc2)o1)C1C2CCOC2C1(C)C (stereo not drawn) | 21.1% (inactive)
7 | O=C(Nc1ccc(-n2cccn2)nc1)C1CCCC(C(F)(F)F)C1 (stereo not drawn) | 7.71% (inactive)
8 | O=C(O)CCc1ncc(-c2ccc(Cl)cc2)o1 | 90.3% (active)
9 | Cc1[nH]n(-c2cccc(Cl)c2)c(=O)c1C=NCCc1ccccc1 | 72.9% (active)
10 | CCN(CC)C(=O)N1CCN(c2ccc(Nc3ccnc4cc5ccccc5cc34)cc2)CC1 | -24.5% (inactive)
11 | Clc1ccccc1C(c1ccccc1)(c1ccccc1)n1ccnc1 | 68.1% (active)
12 | CC(NC(=O)c1ccc([N+](=O)[O-])o1)C12CC3CC(CC(C3)C1)C2 (stereo not drawn) | 106% (active)
13 | Cn1ccc(NC(=O)c2cc3c(s2)CCC(C(C)(C)C)C3)n1 (stereo not drawn) | 49.2% (inactive)
14 | Oc1c(C(c2ccc(F)cc2)N2CCOCC2)ccc2cccnc12 (stereo not drawn) | 82.2% (active)
15 | CC(C)(O)C#Cc1ccc(C(=O)NCc2cnn(-c3ccc(F)cc3)c2)o1 | 36.3% (inactive)
16 | CCCc1cc(=O)[nH]c(-n2nc(C)cc2NC(=O)Cc2cccs2)n1 | -25.1% (inactive)
17 | COc1ccc(C(N)c2csc(Nc3nncc4ccccc34)n2)cc1 (stereo not drawn) | 57.6% (active)
18 | OCCc1ccc(-c2noc(C3CCC3)n2)cc1 | 40.7% (inactive)
19 | COc1cc(-c2ccc(=O)n(Cc3ccccc3C)n2)cc(OC)c1OC | inactive
20 | O=C(O)c1cc(-c2cccs2)nn1-c1ccc(Cl)c(Cl)c1 | 51.3% (active)
21 | c1csc(Cn2nnnc2Sc2ncnc3sccc23)c1 | -23.8% (inactive)
22 | COc1ccc(-c2nnc(SCC(=O)NC(C)(C)C)o2)cc1 | 38.2% (inactive)
23 | CC(=O)Oc1cccc2c1C(=O)c1c(OC(C)=O)cc(C(=O)O)cc1C2=O | 77.5% (active)
24 | c1ccc(COC2CCCN(Cc3nc(CC4CC4)no3)C2)cc1 (stereo not drawn) | 58.5% (active)
25 | CCCn1c(C2CCCCC2)nc2c(c(=O)c3ccccc3n2C)c1=O | 12.9% (inactive)
26 | Cc1cc(C)c(C#N)c(N2CCN(Cc3ccc(Cl)cc3)CC2)n1 | 47.2% (inactive)
27 | O=C1C(=Cc2ccc(Br)s2)CCc2ccccc21 | 0.54% (inactive)

Row | SMILES | inhibition
28 | O=C1OCC(CO)(CO)N=C1NNc1ccc(Cl)c(Cl)c1 | 87.5% (active)
29 | c1ccc(-c2ccc(CCC3CCN(Cc4cccs4)CC3)cc2)cc1 | 43.2% (inactive)
30 | CCOc1ccc(N2C(=O)CSC2c2ccccc2N)cc1 (stereo not drawn) | 90.3% (active)
31 | OCC1(CCOc2ccccc2)CCN(c2ncnc3sccc23)CC1 | 20.1% (inactive)
32 | Cn1cc(C=NNc2ccccc2)c2ccccc21 | -30.1% (inactive)
33 | O=c1[nH]nc(SCc2ccccc2)c(=S)[nH]1 | 85.6% (active)
34 | O=S(=O)(c1cccc(Br)c1)N1CCCN(c2ncc(C(F)(F)F)cc2Cl)CC1 | 45% (inactive)
35 | Fc1ccccc1-c1nnc(SCc2cccc3ccccc23)o1 | 85.9% (active)
36 | O=C(CSc1ncnc2sc3c(c12)CCC3)N1CCCC1 | 18.6% (inactive)
37 | CC(C)c1cccc(Nc2nnc(C(O)c3ccccc3)s2)c1 (stereo not drawn) | 68.4% (active)
38 | O=S(=O)(N1CCN(c2ccccc2)CC1)C(F)(F)C(F)(F)C(F)(F)C(F)(F)F | 21.4% (inactive)
39 | COc1ccc(-c2nc(CN3CCN(c4ccc(C)cc4C)CC3)c(C)o2)cc1 | 67.6% (active)
40 | CCC(=O)c1ccc(O)c(CC=C(C)C)c1 | 20.6% (inactive)
41 | CSc1c(C#N)c(SCC(=O)c2cc3ccccc3oc2=O)[nH]c(=O)c1C#N | 83% (active)
42 | CN(Cc1ccsc1)C(=O)CCc1nnc(CCCc2ccccc2)o1 | inactive
43 | C=CCSc1nnc2c3ccccc3n(CC=C)c2n1 | 28.1% (inactive)
44 | Nc1cc(F)c(N2CC3CCC2C3)cc1C(=O)O (stereo not drawn) | 36.3% (inactive)
45 | O=S(=O)(NCCCNS(=O)(=O)c1ccc(Cl)cc1)c1ccc(Cl)cc1 | -18.2% (inactive)
46 | CN(C1CCCCC1)S(=O)(=O)N1CCN(c2cccc(F)c2C#N)CC1 | 10.2% (inactive)
47 | Cc1nc(SCC(=O)N(C)Cc2ccsc2)c(C(N)=O)c(C)c1C | -7.74% (inactive)
48 | CC(C)(C)C(=O)NCCc1cn(-c2ccccc2)c2ccccc12 | 42.6% (inactive)
49 | CN(Cc1ccoc1)C(=O)c1cn(CC2CCCCC2)nn1 | 26.8% (inactive)
50 | CCOC(=O)C1CSC(Cc2ccc(OCc3ccc([N+](=O)[O-])cc3)cc2)N1 (stereo not drawn) | 66% (active)
51 | COc1ccc(C(C)NC(=O)Cc2ccccc2Cl)cc1F (stereo not drawn) | 74.1% (active)
52 | CN(C)c1ccc(N=C2N=C(Nc3ccc(N(C)C)cc3)c3ccccc32)cc1 | 44.8% (inactive)
53 | COc1cccc(-c2cnnc(N3CCC(OCc4ccccc4)CC3)n2)c1 | 30.1% (inactive)
